From PubChem BioAssay (NCI) come the findings set out here.

Structures are written as SMILES. The panel holds about 83,000 compounds, 20% with a hit somewhere; the sample as a whole holds those more often.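 Single-concentration screen, 48 h exposure, 96-well plates. Endpoint: percent growth. Below 10 = active.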 Unmarked numbers belong to inactive results. The source made the active and inactive calls.

Test systems include MOLT-4 leukemia; RPMI-8226 leukemia; OVCAR-8 ovarian; OVCAR-5 ovarian; OVCAR-4 ovarian; SK-OV-3 ovarian; IGROV1 ovarian; OVCAR-3 ovarian; HS 578T breast; NCI/ADR-RES ovarian; T-47D breast; BT-549 breast; MDA-MB-435 melanoma; SW-620 colon; MCF7 breast; HCT-116 colon; HCC-2998 colon; KM12 colon; SR leukemia.
Holding throughout (experiment): NCI-60 one-dose screen, 48 h (100 = growth as untreated, 0 = no growth, -100 = all killed)
Holding throughout (details): 10 µM unless noted

As to `NC(=O)CNc1ccc([As]=[As]c2ccc(NCC(N)=O)cc2)cc1` (configuration not stated), the growth in the test with MOLT-4 leukemia is 58.8%; in the test on RPMI-8226 leukemia it was 13.5%; in the test on OVCAR-8 ovarian, 61.2%; in the test on OVCAR-5 ovarian, 74.6%; in the test with OVCAR-4 ovarian, 60.6%; with SK-OV-3 ovarian, 93.7%. Moreover, the growth in the test with IGROV1 ovarian is 8.16% (active); with OVCAR-3 ovarian it was -41.5% (active); with HS 578T breast it was 10.5%; with NCI/ADR-RES ovarian, 65.6%; with T-47D breast, 33.3%; in the test on BT-549 breast it was 31.6%. The growth in the test on MDA-MB-435 melanoma is 61.7%; in the test on SW-620 colon, 24.6%; in the test on MCF7 breast, 22.9%; in the test on HCT-116 colon it was 54.7%; with HCC-2998 colon, 79.1%; in the test with KM12 colon it was 88.5%.
On to `O=C(Nc1ccc(Br)cc1)c1cc(Br)cc(Br)c1O`, for which the growth in the test with MOLT-4 leukemia is 62.2%; in the test on RPMI-8226 leukemia, -10.1% (active); in the test with OVCAR-8 ovarian, 11.1%; in the test with OVCAR-5 ovarian it was 9.56% (active); with OVCAR-4 ovarian, 19.7%; in the test with SK-OV-3 ovarian it was -11.7% (active). The growth with IGROV1 ovarian is 19.4%; with OVCAR-3 ovarian, 32.9%; in the test on HS 578T breast, 43.4%; with NCI/ADR-RES ovarian, -6.08% (active); in the test on T-47D breast, -2.63% (active); in the test with BT-549 breast it was -28% (active). Besides, the growth is 1.23% (active) in the test on MDA-MB-435 melanoma; -15.7% (active) with SW-620 colon; 8.07% (active) in the test on MCF7 breast; -13.9% (active) with HCT-116 colon; 52.1% with HCC-2998 colon; -44.2% (active) in the test with KM12 colon.
Consider `CCN(CC)CCOC(=O)C(OC(C)C)(c1ccccc1)c1ccccc1`, for which the growth in the test with MOLT-4 leukemia was 93.1%; in the test with RPMI-8226 leukemia it was 102%; with OVCAR-8 ovarian it was 106%; in the test with OVCAR-5 ovarian it was 92.9%; with OVCAR-4 ovarian, 103%; in the test on SK-OV-3 ovarian, 94.4%. The growth was 87.2% with IGROV1 ovarian; 97.3% in the test with OVCAR-3 ovarian; 93.4% with HS 578T breast; 100% in the test with NCI/ADR-RES ovarian; 93.8% with T-47D breast; 96.6% in the test with BT-549 breast. Besides, the growth with MDA-MB-435 melanoma is 103%; with SW-620 colon it was 91.5%; with MCF7 breast it was 95.3%; in the test with HCT-116 colon, 78.4%; with HCC-2998 colon, 108%; with KM12 colon it was 101%.
For `COc1cccc2c1c(C(=O)C(=O)Nc1ccn[nH]1)cn2Cc1ccc(F)cc1`, the growth is 97.5% in the test with MOLT-4 leukemia; 96.8% with RPMI-8226 leukemia; 101% in the test on OVCAR-8 ovarian; 91.2% in the test on OVCAR-5 ovarian; 110% with OVCAR-4 ovarian; 95.9% in the test with SK-OV-3 ovarian. Further, the growth in the test with IGROV1 ovarian was 84.7%; in the test with OVCAR-3 ovarian, 106%; in the test with HS 578T breast it was 100%; in the test on NCI/ADR-RES ovarian, 109%; with T-47D breast, 104%; in the test on BT-549 breast, 114%. Moreover, the growth in the test with MDA-MB-435 melanoma is 121%; with SW-620 colon, 102%; with MCF7 breast, 92.3%; with HCT-116 colon, 103%; in the test on HCC-2998 colon, 39.6%; in the test with KM12 colon, 105%.
Turning to `CC(=O)O[C@H](C[C@H](C(C)C)N(C)C(=O)[C@@H](NC(=O)[C@H]1CCCCN1C)C(C)C)c1cccc(C(=O)N[C@@H](Cc2ccccc2)C[C@H](C)C(=O)O)n1`, the growth with MOLT-4 leukemia was 9.11% (active); in the test on RPMI-8226 leukemia it was 19.7%; with OVCAR-8 ovarian, 1.57% (active); in the test on OVCAR-5 ovarian it was 32.5%; in the test with OVCAR-4 ovarian it was 41.9%; with SK-OV-3 ovarian, 23.3%. For the same molecule, the growth is 24% in the test with IGROV1 ovarian; -50.3% (active) in the test with OVCAR-3 ovarian; 9.57% (active) with HS 578T breast; 8.24% (active) in the test on NCI/ADR-RES ovarian; 47.7% with T-47D breast; -8.23% (active) in the test on BT-549 breast. For the same molecule, the growth in the test with MDA-MB-435 melanoma was -37.7% (active); in the test on SW-620 colon it was 23.7%; with MCF7 breast, 15.9%; in the test on HCT-116 colon it was 2.75% (active); in the test with HCC-2998 colon it was 9.77% (active); in the test on KM12 colon, 4.91% (active).
With `CCOC(=S)S[C@H]1C[C@@H]2[C@H](CC[C@]3(C)C(=O)CC[C@@H]23)[C@@]2(C)CCC(=O)C=C12`, the growth in the test on MOLT-4 leukemia is 110%; with SR leukemia, 106%; in the test with OVCAR-8 ovarian, 100%; with OVCAR-5 ovarian it was 102%; in the test on OVCAR-4 ovarian it was 106%; with SK-OV-3 ovarian, 108%. For the same molecule, the growth with IGROV1 ovarian is 112%; in the test with HS 578T breast it was 108%; in the test on NCI/ADR-RES ovarian it was 102%; with T-47D breast, 108%; in the test with BT-549 breast it was 105%; in the test with MDA-MB-435 melanoma it was 101%. The growth with SW-620 colon is 105%; in the test on MCF7 breast, 90.6%; in the test with HCT-116 colon, 104%; with HCC-2998 colon, 106%; with KM12 colon it was 101%.
As to `C[C@@]12CC[C@@H](O)C[C@@H]1CC[C@H]1[C@H]2CC[C@@]2(C)[C@H](c3ccc(=O)oc3)CC[C@@]12O`, the growth in the test on MOLT-4 leukemia is -26.7% (active); with RPMI-8226 leukemia it was -14.8% (active); in the test with OVCAR-8 ovarian, -63.3% (active); in the test with OVCAR-5 ovarian, -86.2% (active); with OVCAR-4 ovarian, -76.3% (active); with SK-OV-3 ovarian it was -11.9% (active). For the same molecule, the growth in the test on IGROV1 ovarian was -28.7% (active); in the test on OVCAR-3 ovarian, -84.8% (active); in the test on HS 578T breast it was -14% (active); with NCI/ADR-RES ovarian, -39.6% (active); with T-47D breast, -18.1% (active); with BT-549 breast, -84.2% (active). Moreover, the growth in the test with MDA-MB-435 melanoma was -81.9% (active); in the test on SW-620 colon it was -68.3% (active); in the test with MCF7 breast it was -27% (active); in the test with HCT-116 colon, -76% (active); with HCC-2998 colon it was -50.7% (active); with KM12 colon, -87.6% (active).
As to `CCOC(=O)c1c(C)n(Cc2ccccc2)c2cc(CN(C)C)c(O)cc12`, the growth in the test on MOLT-4 leukemia was 52.7%; in the test with SR leukemia, 17.8%; in the test on OVCAR-8 ovarian, 80.7%; with OVCAR-5 ovarian, 69.3%; in the test with OVCAR-4 ovarian it was 68.1%; in the test on SK-OV-3 ovarian it was 70.4%. The growth in the test on OVCAR-3 ovarian was 79.4%; with HS 578T breast, 61.1%; in the test on NCI/ADR-RES ovarian it was 63.5%; in the test on T-47D breast it was 61.1%; in the test with BT-549 breast, 64.7%; in the test on MDA-MB-435 melanoma, 80.3%. For the same molecule, the growth was 63% in the test with SW-620 colon; 55.3% in the test with MCF7 breast; 51.7% with HCT-116 colon; 55.4% with HCC-2998 colon; 76.5% in the test with KM12 colon.
